Screening data deposited in PubChem by National Center for Advancing Translational Sciences (NCATS).
Pf Dd2 growth = qHTS Primary assay for Inhibitors of Plasmodium falciparum Dd2 growth in vitro; Potency, µM (series often up to 28.9 µM), most hits filed as inhibitors; P. falciparum Dd2 growth, SYBR Green, 72 h; actives 4.3% (n = 120,000); active = well fitted inhibition curve with a large enough effect; note: nearly all actives have a fitted effect of over 65% in size
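Infected erythrocytes (Dd2, 0.3% parasitemia, 2.5% hematocrit final) are added to compound in RPMI-1640/Albumax II medium, grown 72 h at 37C in low oxygen, then lysed with saponin/Triton-X containing SYBR Green and read by fluorescence.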
Each line names hits and unclear results; the compound was inactive in the other large screens. This is one part of a sample in which hits are shown more often than they occur.

COCCN1C(=O)[C@@H]2C[C@@H](CN2C(=O)c2cncnc2)Oc2ccccc21	none
Cc1noc(C)c1CC(=O)NCC1CCN(c2cc(-c3ccc(F)cc3)[nH]n2)CC1	none
CN(C)c1cccc(C(=O)N2CCC(n3cc(-c4nc(C5CC5)no4)nn3)C2)c1 (centres undefined)	none
COc1ccc(CN2C[C@@H](F)[C@@H](OCc3nc4ccncc4[nH]3)C2)cc1	none
COc1cc(CN2CCc3nc(N4CCN(c5ncccn5)CC4)ncc3C2)cc(OC)c1OC	Pf Dd2 growth 7.94µM
Cc1cc2cc(-c3c(C)noc3C)nc(N3CCN(C)C(=O)C3)c2o1	none
O=C(c1cc(F)ccc1F)N1CCCN(CCc2ccccc2)c2ccccc21	none
O=C(NCc1ccccc1)c1ccc2oc(=O)n(Cc3ccccc3)c2c1	none
CCOc1ccc2c(c1)c(=O)c(S(=O)(=O)c1ccc(C)cc1)cn2CC(=O)Nc1ccc(C)cc1	none
CC(=O)Nc1ccc(Nc2nc3c(S(=O)(=O)c4cc(C)ccc4C)nnn3c3ccsc23)cc1	none
Cc1ccc2c(CN3CCN(c4ccc(Cl)cc4)CC3)cc(=O)oc2c1	none
COCC(=O)NCC1(COc2cccnc2)C[C@@H](O)[C@@H](O)C1 (some centres undefined)	none
O=C(Nc1ccccc1)N[C@H]1CO[C@H]2[C@@H]1OC[C@H]2OC(=O)Nc1ccccc1	none
O=C(Cc1ccsc1)Nc1ccc2c(N3CCCC3)ncnc2c1	Pf Dd2 growth 5.01µM
COc1ccc(CN2CC[C@H](c3nnc(-c4ccncc4)o3)C2)cc1	none
Cn1cc(CN2C[C@H](O)C[C@H]2c2nc(-c3cccc([N+](=O)[O-])c3)no2)c2ccccc21	none
CC(=O)N1CCN(C[C@@H]2C=C(C)[C@H](Cc3nnc(-c4ccccc4F)o3)C[C@H]2C(C)C)CC1	Pf Dd2 growth 12.6µM
Cc1cccc(Cn2c(SCc3ccc(C(=O)NCCc4ccccc4)cc3)nc3cccnc32)c1	Pf Dd2 growth 11µM
COc1ccccc1C(O)c1nc(Nc2ccc(Cl)cc2F)n[nH]1 (centres undefined)	none
CCCc1noc(-c2cccn3c(CNC(=O)Cc4ccc(Cl)cc4)nnc23)n1	none
COc1ccc(OC)c(CNC(=O)C2CCCCC(=O)N2)c1 (centres undefined)	none
O=C(c1ccc(C(F)(F)F)cc1)N1CCC2(Cc3ccccc3NC2=O)C1 (centres undefined)	none
Cc1ccc(-n2cccc2CC(=O)NC(C)(C)C)cc1	none
c1nnc(CC2CCCNC2)n1CC1CC1 (centres undefined)	none
Cc1ccc(NC(=O)c2ccc3c(c2)N(S(C)(=O)=O)CC3)cc1	none
Cc1ccc(C(=O)N2CCCN(c3cc(-c4ccc(Cl)cc4)[nH]n3)CC2)cn1	Pf Dd2 growth 6.3µM
Cc1ccc(NC(=O)CSc2nc3n[nH]c(C)c3c(=N)n2-c2ccccc2C)cc1C	Pf Dd2 growth 8.9µM
CC(C)c1ccc(CNC(=O)c2ccc3c(c2)N(C)C2CCCCN2C3=O)cc1 (centres undefined)	Pf Dd2 growth 2.2µM
O=C(NC1CCCC1)c1ccc2c(c1)N(Cc1ccccc1)C(=O)c1ccccc1S2	none
CC(C)c1ccc(CC(=O)N2CCCc3ncc(C(=O)NCCc4ccccc4)cc32)cc1	none
Cc1ccc(N2C(=O)N(Cc3cc(=O)n4ccccc4n3)c3ccccc3S2(=O)=O)cc1Cl	Pf Dd2 growth 10µM
CNC(=O)c1ccc2c(c1)n(Cc1ccc(OC)cc1)c(=O)c1ccnn12	none
CNC(=O)c1ccc2c(c1)N(Cc1ccccc1Cl)C(=O)c1ccccc1S2	none
O=c1[nH]c(C2CCN([S+](=O)([O-])c3cccc(C(F)(F)F)c3)CC2)nn1-c1ccc(Cl)cc1	none
NS(=O)(=O)c1ccc(F)c(C(=O)NCc2nc(C3CCCCC3)no2)c1	none
O=C(c1cccc(F)c1)N1CCN(c2cc(-c3ccc(Cl)cc3)[nH]n2)CC1	none
Cc1noc(-c2cccc(OC3CN(S(=O)(=O)c4c(C)nn(C)c4C)C3)c2)n1	none
CCOc1ccccc1CN1CCN(Cc2nccn2CC)CC1CCO (centres undefined)	none
Cc1ccc(C2C=C(c3ccccc3)Nc3nc(NS(=O)(=O)c4ccc(C)cc4)nn32)cc1 (centres undefined)	none
Cc1cccn2c(=O)cc(CN3CCC4(CC3)C(C(=O)O)CC(=O)N4C)nc12 (centres undefined)	none
COc1cc2c(=O)c(S(=O)(=O)c3ccc(F)cc3)cn(Cc3ccccc3C)c2cc1OC	Pf Dd2 growth 11µM
COc1ccc(CCNC(=O)c2ccc3c(c2)N(Cc2ccc(Cl)cc2)C(=O)c2ccccc2S3)cc1OC	Pf Dd2 growth 7.94µM
COc1cc(=O)n2c(c1C(=O)Nc1ccc(F)cc1Cl)CCCC2	none
COCCN1CC(C(=O)NCCOc2ccccc2)CCC1=O (centres undefined)	none
CN1C(=O)CS(=O)(=O)C12CCN(C(=O)c1cc(F)cc(F)c1)CC2	none
Cc1ccc(N2CC(NC(=O)c3cccc(CCC(C)(C)O)c3)CC2=O)cc1 (centres undefined)	none
CC(C)c1nc(-c2ccc(OC3CCN(C(=O)C4(c5ccccc5)CC4)C3)cc2)no1 (centres undefined)	none
CCc1nnc2ccc(NCC3CCCO3)nn12 (centres undefined)	none
O=C(NCc1cccnc1)[C@@H]1C[C@@H](O)CN1C1CCN(C(=O)C2CCCC2)CC1	none
CCNC(=O)N[C@@H]1C=C[C@@H](c2c(C)nn(-c3ccc(C(C)(C)C)cc3)c2C)C1	none
Cc1ccc(CNC(=O)C2N(C(C)C)C(=O)C23CCCC3)o1 (centres undefined)	none
CN1CCN(Cc2nc(C3(O)CCN(Cc4ccc(C(F)(F)F)cc4)CC3)cs2)CC1	none
CCN1c2cc(C(=O)NCc3ccc(OC)cc3)ccc2C(=O)N2CCCCCC21 (centres undefined)	none
CC(C)CCN1CC2(CCCN(S(=O)(=O)N3CCOCC3)C2)CCC1=O (centres undefined)	none
COc1ccc(C2C=C(c3ccc(C)cc3)Nc3c(C(=O)Nc4ccccc4)cnn32)cc1 (centres undefined)	Pf Dd2 growth 8.9µM
COc1ccc(NC(=O)CCSc2nc(-c3ccc(OC)cc3)cc(C(F)(F)F)n2)cc1	none
C[S+](=O)([O-])N1Cc2ccccc2CC2(CCCN2Cc2ccccc2)C1 (centres undefined)	none
Cc1ccc(CN2C[C@@H]3C(=O)N(CCCN4CCCC4=O)C(=O)[C@@H]3C2)cc1	none
COc1cc2c(cc1CN1CCC3(CCCNC3)C1)OCCCO2 (centres undefined)	none
Cc1ccccc1NC(=O)CN1C(=O)C(c2ccccc2)=NC12CCCCC2	none
CCn1ccc2cc(S(=O)(=O)N3CCC(C(=O)NCc4ccc(F)cc4)CC3)ccc21	none
O=Cc1ccccc1-c1cnc2ccccc2c1	none
CN(C)c1ccc(CN2CCC3(Cc4ccccc4NC3=O)C2)cc1 (centres undefined)	Pf Dd2 growth 10µM
c1ccc(CN2Cc3[nH]cnc3C[C@H]2c2nc(-c3ccncc3)no2)cc1	Pf Dd2 growth 10µM
COc1cccc(F)c1-c1ccc(COc2ccc3c(cnn3CCC(=O)O)c2)cc1	none
CN1C[C@@H]2CCCN3CCC[C@@H]([C@H]23)[C@H]1CCCC(=O)NCCN1CCCC1	none
Cc1ccccc1Cn1c(SCc2ccc(C(=O)NCCc3ccccc3)cc2)nc2ccncc21	Pf Dd2 growth 7.1µM
Cc1cccc(-n2nc(C)c(CCC(=O)NC3CC3)c2Oc2ccccc2C)c1	none
